Assay results published in PubChem BioAssay (EPA / NIEHS).
Results filed as inconclusive are left out. Active and inactive are the calls of the source. The calls were made as follows, unless noted: active = hit-call score of the fitted dose curve at least 0.9, where 1 is the maximum; inactive = score below 0.9.

Experiments:
[1] = CCTE_Shafer_MEA_dev_firing_rate_mean: CCTE's Neural Network Formation Assay for Mean Firing Rate, Shafer Lab (AID 2284031)
Method in brief: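 Extracellular spike frequency, AUC over DIV 5–12 recordings, in rat cortical neuron MEA cultures dosed from plating; loss direction vs DMSO.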

[2] = CCTE_Shafer_MEA_dev_per_burst_spike_percent: CCTE's Neural Network Formation Assay for Percent of Spikes in a Burst, Shafer Lab (AID 2284032)
Method in brief: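 Value is trapezoidal AUC over recordings on days 5, 7, 9 and 12 of the well-mean fraction of spikes falling in single-electrode bursts; rat cortical cultures exposed continuously from plating, treatment renewed DIV 5 and 9, fitted downward against DMSO.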

[3] = CCTE_Shafer_MEA_dev_active_electrodes_number: CCTE's Neural Network Formation Assay for Number of Active Electrodes, Shafer Lab (AID 2284040; active = hit-call score of the fitted dose curve at least 0.9, where 1 is the maximum)
Method in brief: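 Developing rat cortical networks on MEAs, exposed DIV 0–12. Value is the AUC of active-electrode counts (≥5 spikes/min) from days 5, 7, 9, 12, relative to DMSO.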

[4] = CCTE_Shafer_MEA_dev_burst_rate: CCTE's Neural Network Formation Assay for Burst Rate, Shafer Lab (AID 2284042)
Method in brief: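 Developmental network assay measuring how 12-day exposure of rat cortical neuron cultures alters bursting on extracellular MEA recordings. Values are AUC of well-mean burst rate across four recording days, relative to DMSO vehicle.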

[5] = CCTE_Shafer_MEA_dev_bursting_electrodes_number: CCTE's Neural Network Formation Assay for Number of Bursting Electrodes, Shafer Lab (AID 2284043; active = hit-call score of the fitted dose curve at least 0.9, where 1 is the maximum)
Method in brief: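 Number of electrodes reaching ≥1 burst every 2 min was recorded at DIV 5, 7, 9 and 12 and collapsed as trapezoidal area under the curve. Cultures were rat cortical neurons on MEA plates, dosed continuously from plating with medium and treatment refreshed on DIV 5 and 9.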

[6] = CCTE_Shafer_MEA_dev_per_burst_interspike_interval: CCTE's Neural Network Formation Assay for Burst Interspike Interval, Shafer Lab (AID 2284044)
Method in brief: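 Neurons from rat cortex plated onto PEI-coated MEA wells with laminin […] at 1.5 x 10^5 cells/well, then treated from day 0. Media and compound fully replaced on DIV 5 and 9. Extracellular spontaneous firing recorded four times; interspike interval per burst summarised as AUC.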

[7] = CCTE_Shafer_MEA_dev_interburst_interval_mean: CCTE's Neural Network Formation Assay for Mean Interburst Interval, Shafer Lab (AID 2284046);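 also: well-mean interburst interval of bursting electrodes as AUC over four recording days; curve fitted for decrease in interburst interval relative to DMSO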
Method in brief: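 Network formation assay in primary rat cortical cultures, exposed from DIV 0 to 12. Mean interburst interval per well, integrated as AUC over four recordings.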

[8] = CCTE_Shafer_MEA_dev_inter_network_spike_interval_mean: CCTE's Neural Network Formation Assay for Mean Inter-network Spike Interval, Shafer Lab (AID 2284047)
Method in brief: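 Compound was given at plating to primary rat cortical neurons and renewed with full medium changes on DIV 5 and 9. Extracellular activity was recorded on days 5, 7, 9, 12; AUC values were fitted for loss relative to DMSO control.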

[9] = CCTE_Shafer_MEA_dev_network_spike_number: CCTE's Neural Network Formation Assay for Number of Network Spikes, Shafer Lab (AID 2284048);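 also: synchronized bursts across electrodes counted on days 5 7 9 12 and integrated as AUC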
Method in brief: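 Number of network spikes (coordinated firing across electrodes) recorded on days 5, 7, 9 and 12 and summarised as area under the curve. Rat cortical cultures on MEA, continuous compound exposure with full medium/treatment exchange at DIV 5 and 9.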

[10] = CCTE_Shafer_MEA_dev_network_spike_peak: CCTE's Neural Network Formation Assay for Mean Number of Electrodes in Network Spike, Shafer Lab (AID 2284049)
Method in brief: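 Rat cortical primary culture, 1.5 x 10^5 cells/well, 48-well MEA (16 electrodes/well). Dosing day 0 through DIV 12, full media/compound exchange DIV 5, 9. AxIS adaptive spike detection; AUC over days 5/7/9/12; loss-of-signal vs DMSO.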

[11] = CCTE_Shafer_MEA_dev_network_spike_duration_std: CCTE's Neural Network Formation Assay for Standard Deviation of Network Spike Duration, Shafer Lab (AID 2284052);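 also: area under curve of spike duration SD across recording days 5 to 12; hits are decreases in network spike duration SD versus DMSO vehicle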
Method in brief: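 Developing networks of rat cortical neurons were exposed over twelve days in vitro on 48-well MEA plates. Trapezoidal AUC of recordings (DIV 5–12) was analysed for signal loss relative to DMSO vehicle.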

[12] = CCTE_Shafer_MEA_dev_per_network_spike_spike_number_mean: CCTE's Neural Network Formation Assay for Mean Number of Spikes in a Network Spike, Shafer Lab (AID 2284053)
Method in brief: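 First, rat cortical cells (1.5 x 10^5/well) were seeded onto MEA wells; second, dosing began at plating and was refreshed on DIV 5 and 9; finally, network-spike spike counts across DIV 5–12 were summarized as AUC.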

[13] = CCTE_Shafer_MEA_dev_per_network_spike_spike_percent: CCTE's Neural Network Formation Assay for Percent of Spikes in a Network Spike, Shafer Lab (AID 2284054)
Method in brief: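 Metric: fraction of spikes falling in a 0.05 s window at network-spike peaks. Recordings were made on days 5, 7, 9 and 12 and collapsed by trapezoidal AUC. Cultures were rat cortical neurons on MEA plates, dosed continuously from plating, re-dosed at media changes.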

[14] = CCTE_Shafer_MEA_dev_LDH: CCTE's Lactate Dehydrogenase Assay for Cytotoxicity in the Neural Network Formation Assay, Shafer Lab (AID 2284068; active = hit-call score of the fitted dose curve at least 0.9, where 1 is the maximum;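 also: exposure for twelve days from plating with re-dosing on DIV 5 and 9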)
Method in brief: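 Developing rat cortical networks on MEA plates are exposed to compound for 12 days from plating. LDH activity is measured spectrophotometrically, with DMSO as baseline.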

[15] = CCTE_Shafer_MEA_dev_AB: CCTE's Alamar Blue Assay for Cytotoxicity in the Neural Network Formation Assay, Shafer Lab (AID 2284083; active = hit-call score of the fitted dose curve at least 0.9, where 1 is the maximum;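 also: resazurin reduction fluorescence as viability of cultured neurons; twelve days of exposure from plating with re-dosing on DIV 5 and 9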)
Method in brief: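 Cytotoxicity companion to the developmental MEA: primary rat cortical neurons, 12-day exposure starting day 0, compound refreshed DIV 5 and 9; resazurin fluorescence, fitted against DMSO vehicle.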

[16] = UKN2_HCS_IMR90_neural_migration: University of Konstanz (UKN) Leist Lab Neural Crest Cell Migration Assay in human induced IMR90 Pluripotent Stem Cells (UKN2) (AID 2284204); settings: actives raise or lower the signal
Method in brief: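 High-content imaging of calcein-AM and Hoechst stained cells quantifies migration into a stopper-defined gap after 24 h compound exposure. Neural crest cells from IMR90 iPSC migrated 24 h in EGF/FGF N2-S medium before dosing; DMSO baseline.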

[17] = IUF_NPC1b_proliferation_BrdU_72hr: Leibniz Research Institute for Environmental Medicine (IUF) 72-hour Neural Progenitor Cell Bromodeoxyuridine (BrdU) Proliferation Assay (NPC1b) (AID 2284207)
Method in brief: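 Human fetal cortex-derived (GW 16-19) neural progenitor spheres, 0.25-0.35 mm, one per well in EGF/FGF proliferation medium, exposed to compound for 72 h at 37C, pH 7.2-7.6. BrdU incorporation over the final 16 h read by luminescence ELISA, relative to DMSO.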

[18] = IUF_NPC1a_proliferation_area_72hr: Leibniz Research Institute for Environmental Medicine (IUF) 72-hour Neural Progenitor Cell Proliferation Area Assay (NPC1a) (AID 2284208)
Method in brief: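 Spheres of 0.3 mm are plated singly in growth-factor medium and exposed from day 0. After three days at 37C and 5% CO2, sphere area is measured by phase contrast imaging, with activity referenced to DMSO.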

[19] = IUF_NPC1_viability_72hr: Viability Assessment at 72 hours in the Leibniz Research Institute for Environmental Medicine (IUF) Neural Progenitor Cell Proliferation Assay (NPC1) (AID 2284209)
Method in brief: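 Three-day continuous exposure of human neural progenitor spheres under EGF/FGF-driven proliferation; cell viability scored by alamar blue signal versus DMSO.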

[20] = CCTE_Mundy_HCI_Cortical_Synap_Neur_Matur_NeuriteSpotCountPerNeuriteLength: CCTE's Synaptogenesis and Neurite Maturation Assay in rat cortical cells for Neurite Spot Count per Neurite Length, Mundy Lab (AID 2284210)
Method in brief: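 Synaptophysin spots per unit neurite length, measured by automated imaging of MAP2/synaptophysin/Hoechst-stained neurons. Cultures from rat cortex received chemical at DIV 7 with media change through DIV 12; glial growth arrested by AraC at DIV 5; DMSO baseline.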

## CCc1ccccc1
[1]
  outcome: inactive
[2]
  outcome: inactive
[3]
  outcome: inactive
[4]
  outcome: inactive
[5]
  outcome: inactive
[6]
  outcome: inactive
[7]
  outcome: inactive
[8]
  outcome: inactive
[9]
  outcome: inactive
[10]
  outcome: inactive
[11]
  outcome: inactive
[12]
  outcome: inactive
[13]
  outcome: inactive
[14]
  AC50: 299 nM (active)
[15]
  AC50: 476 nM (active)
[16]
  outcome: inactive
[17]
  AC50: 12700 nM (active)
[18]
  outcome: inactive
[19]
  outcome: inactive
[20]
  outcome: inactive
